Shown are actives, neighbours in structure and some others; about 8.5% of the full set was active somewhere.
ALDH1A1 inh: ALDH1A1 (human) enzyme inhibition | Potency, µM (titrated, usually from 75.3 µM), for inactives: at the top dose activity, negative = inhibition, most hits filed as inhibitors | 220,000 compounds, 7.3% hits | Purified ALDH1A1, NADH fluorescence, propionaldehyde substrate | P00352;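 also: potency is read from the fitted curve at half-maximal effect; plate controls were no enzyme wells and a reference inhibitor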
NPSR antagonist: blocks cAMP signaling of the human neuropeptide S receptor. CHO-NPSR cells, cAMP TR-FRET, antagonist mode. Potency, µM (series often up to 38.3 µM), for inactives: at the highest dose activity change, negative = inhibition, most hits filed as inhibitors. 220,000 compounds, 1% hits; active = well fitted curve in the direction sought with a large enough effect; inconclusive = small, poorly fitted or top-dose-only effect, or another doubt; inactive = no such curve, though single readings can be large; an effect the other way counts as inactive or inconclusive; also: potency is read from the fitted curve at half-maximal effect; nearly all actives have a fitted effect of over 50% in size
Target sequence (Q6W5P4 whole entry, looked up): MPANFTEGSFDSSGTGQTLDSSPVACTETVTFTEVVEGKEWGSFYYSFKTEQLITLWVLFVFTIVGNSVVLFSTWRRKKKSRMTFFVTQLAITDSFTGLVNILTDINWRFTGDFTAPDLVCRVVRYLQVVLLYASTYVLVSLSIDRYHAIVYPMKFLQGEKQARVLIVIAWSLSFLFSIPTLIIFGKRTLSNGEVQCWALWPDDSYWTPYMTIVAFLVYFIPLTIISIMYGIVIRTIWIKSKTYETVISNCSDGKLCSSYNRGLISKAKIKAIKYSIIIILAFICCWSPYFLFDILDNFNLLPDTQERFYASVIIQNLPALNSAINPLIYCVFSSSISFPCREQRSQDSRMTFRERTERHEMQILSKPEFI
Sfp PPTase inh: Sfp phosphopantetheinyl transferase inhibition | Q9F4F7 | Biochemical Sfp PPTase activity, qHTS | Potency, µM, inactives show largest response in the series, negative = inhibition, most hits filed as inhibitors | 310,000 compounds, 3.5% hits | AID 1490; active = well fitted curve in the direction sought with a large enough effect; inconclusive = small, poorly fitted or top-dose-only effect, or another doubt; inactive = no such curve, though single readings can be large; an effect the other way counts as inactive or inconclusive;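 also: the enzyme is Sfp with the accession as filed and its product quenches rhodamine fluorescence; potency is read from the fitted curve at half-maximal effect; 0% = enzyme reaction without inhibitor and -100% = no enzyme wells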
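Step 1, compound plus 15 nM Sfp-PPTase, 15 min, room temperature. Step 2, add rhodamine-CoA (5 uM) and BHQ-2-YbbR (12.5 uM). Step 3, read 525/598 nm fluorescence at 0 and 30 min.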
RGS12 GoLoco inh: RGS12 GoLoco-Gai1 interaction inhibition. P63096. Gai1:RGS12 GoLoco peptide FP, rhodamine, 10 min. Potency, µM (titrated, usually from 61.6 µM), for the others: at the top dose activity, negative = inhibition, usual class: inhibitors. 230,000 compounds, 0.44% hits. AID 880; active = well fitted inhibition curve with a large enough effect, not every such curve was filed as active; inactive = no such curve, though single readings can be large or run the other way; also: potency is read from the fitted curve at half-maximal effect; nearly all actives have a fitted effect of over 30% in size
Target sequence (P63096 whole entry, looked up): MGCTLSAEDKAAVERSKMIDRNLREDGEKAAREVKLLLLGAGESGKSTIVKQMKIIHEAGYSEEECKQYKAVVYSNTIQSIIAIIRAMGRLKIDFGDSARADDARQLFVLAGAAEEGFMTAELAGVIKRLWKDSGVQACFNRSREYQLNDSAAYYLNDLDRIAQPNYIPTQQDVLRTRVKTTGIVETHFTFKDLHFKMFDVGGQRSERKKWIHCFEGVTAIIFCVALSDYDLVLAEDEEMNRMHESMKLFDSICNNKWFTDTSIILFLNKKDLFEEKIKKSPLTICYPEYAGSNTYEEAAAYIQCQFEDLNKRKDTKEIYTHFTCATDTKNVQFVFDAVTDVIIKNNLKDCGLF
JMJD2E inh: inhibitors of human JMJD2E histone demethylase | B2RXH2 | JMJD2E catalytic domain, FDH-coupled NADH fluorescence (FDH is formaldehyde dehydrogenase) | Potency, µM (highest dose often 57.1 µM), inactives show at the top dose activity change, negative = inhibition, hits mostly inhibitors | 230,000 compounds, 1.6% hits;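 also: potency is read from the fitted curve at half-maximal effect; 0% = wells with enzyme and -100% = buffer wells without enzyme; nearly all actives have a fitted effect of over 50% in size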
Coupling enz: counter-screen for Giardia aldolase inhibitors: coupling enzyme system; 290,000 compounds, 0.67% hits; activity change, negative = inhibition, % at 58.2 µM, hits read low; coupling enzyme system counterscreen, AmpLite Red fluorescence; in the data active = activity change below about -30%
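Coupling enzymes only (glyceraldehyde-3-phosphate) + compound, at 57.5 uM final, 10 min RT; add substrate/coupling/AmpLite Red mix, 20 min RT; fluorescence ex 525/em 598 nm. Actives flag coupling-system interference.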
The depositor's hits bear a star; ? = inconclusive; . = no result shown; [ ] = remark or other dose. Unless noted, calls follow the shape of the dose curve; as a rule, active = well fitted inhibition curve with a large enough effect (not every such curve was filed as active); inconclusive = small, poorly fitted or top-dose-only effect, or another doubt; inactive = no such curve, though single readings can be large or run the other way. Unless noted, % is scaled to controls: 0 for no effect and ±100 for the full control effect.

SMILES	ALDH1A1 inh	NPSR antagonist	Sfp PPTase inh	RGS12 GoLoco inh	JMJD2E inh	Coupling enz
Cc1cc(SCC(=O)NC(=O)c2cccn2C)nc2ccccc12	.	4.9%	-21.1%	31.7%	-13.0%	-6.4
CCn1c(/C=C2\C(=O)N(C)c3ccccc32)nc2ccccc2c1=O	?	-7.0%[46.1 µM]	13.0%	3.2%	-4.4%	0.0
FC(F)(F)c1cnc(-c2cnc(-c3ccccn3)nc2)c(Cl)c1	-3.7%	-3.6%	6.6%	-6.2%	6.9%	-1.8
COc1ccc(-c2nc3cnc(N4CCNCC4)nc3n(C3CC3)c2=O)cc1	?	.	29.0%	4.8%	.	-2.0
CC(=O)NN1C(=O)/C(=C/c2ccc(Br)o2)SC1=S	25.1µM*	-15.1%[46.1 µM]	56.2µM*	43.4%	?	-10.4
Cc1cc2nc(-c3ccc(SCc4ccccn4)nc3)[nH]c2cc1C	?	-45.3%	-11.4%	40.8%	?	-6.3
COc1c(C=O)c(O)cc2c1C(=O)c1ccccc1C2=O	3.55µM*	.	?	-3.5%	.	.
NS(=O)(=O)c1ccc2c(c1)C(=NO)c1cc(S(N)(=O)=O)ccc1-2	.	.	-1.9%	.	.	0.8
Cc1ccc(SCc2[nH]nc3c2C2(C(=O)Nc4ccc(F)cc42)C(C#N)=C(N)O3)cc1 (stereo not given)	2.24µM*	-3.4%[46.1 µM]	9.8%	-5.2%	6.9%	-3.1
C#CCn1c(=NC(=O)c2ccc(S(=O)(=O)N3CCc4ccccc4C3)cc2)sc2cc(S(N)(=O)=O)ccc21	?	-4.1%	19.7%	8.9%	6.31µM*	-0.2
Cc1cccc(/C=C2/Sc3ccc(C(=O)NCCCN4CCOCC4)cc3NC2=O)c1	.	.	50.1µM*	.	.	-0.7
Cc1ccc(CNC(=O)CN2CCN(c3ccc(F)cc3)CC2)cc1	.	.	4.3%	.	.	1.2
N#CCCCN1C(=O)C(O)(CC(=O)c2ccc3c(c2)OCCO3)c2ccccc21 (stereo not given)	?	5.1%[46.1 µM]	16.8%	7.4%	2.2%	1.5
COc1ccc(S(=O)(=O)N2CCN(CC(=O)Nc3ccc(C)c(F)c3)CC2)cc1	10µM*	-19.4%[46.1 µM]	-24.9%	-5.1%	-11.6%	-6.2
Cc1noc(/C=C/c2nn(C)cc2Cl)c1[N+](=O)[O-]	8.91µM*	43.9%	4.3%	-1.1%	-12.2%	3.5
CN(C)Cc1nc2ccccc2c(=O)n1Cc1nc(-c2cc3ccccc3o2)cs1	-3.5%	-19.2%[46.1 µM]	?	8.5%	-13.3%	0.3
CC(=O)NS(=O)(=O)c1ccc(NC(=O)c2oc3c(Cl)cccc3c2C)cc1	.	?	17.8%	14.6%	0.3%	-4.9
CC(C)c1cccc2c([Si](C)(C)C)c3c(nc12)-c1cccc(=O)n1C3	?	.	44.7µM*	13.1%	?	-2.2
Cc1ccc(S(=O)(=O)N2CCC(C(N)=O)CC2)cc1[N+](=O)[O-]	.	.	5.4%	.	.	-2.7
N#CC1=C(N)OC2=C(C(=O)CC(c3ccco3)C2)C1c1ccc(OCc2c(F)cccc2Cl)cc1 (stereo not given)	8.91µM*	?	-24.5%	27.9%	-18.8%	.
CC(=O)O[C@H]1C[C@H]2CC[C@@H]3[C@@H](CC[C@]4(C)[C@H](OC(C)=O)[C@H]([N+]5(C)CCCCC5)C[C@@H]34)[C@]2(C)C[C@H]1[N+]1(C)CCCCC1	-6.0%[20.9 µM]	.	25.2%	6.1%[21.6 µM]	1.3%[25.5 µM]	1.9
COc1ccc(-c2csc(NC3CCCCC3)n2)c(OC)c1	.	.	-27.0%	.	.	1.8
CC(=O)Nc1ccc2nc(-c3ccccn3)[nH]c2c1	?	-15.4%[46.1 µM]	50.1µM*	22.7%	?	-1.2
Cc1oc2c(cc(NS(=O)(=O)c3ccc(F)cc3)c3ccccc32)c1C(=O)O	.	.	2.9%	.	.	-31.0*
Cc1nnc(N)s1	.	12.3%	6.3%	4.9%	-0.2%	0.0
SMILES	ALDH1A1 inh	NPSR antagonist	Sfp PPTase inh	RGS12 GoLoco inh	JMJD2E inh	Coupling enz
CCN(CC)CCN(C(=O)c1ccc2ncsc2c1)c1nc2cc3c(cc2s1)OCO3	.	.	35.5µM*	.	.	-3.7
O=C1c2cccnc2C(O)N1Cc1ccccc1 (stereo not given)	2.1%	-9.9%[46.1 µM]	6.9%	2.8%	3.2%	-0.8
CCN1C(=S)SC(=O)C1=C1C=C(C)OC(C)=C1	-2.3%	-1.8%[46.1 µM]	6.9%	41.0%	2.2%	0.0
CCOc1ccc(C2C(C(C)=O)=C(O)C(=O)N2CCc2c[nH]c3ccccc23)cc1 (stereo not given)	-7.7%	28.1%	-11.1%	7.1%	?	18.0
O=C1N/C(=C/c2cccn2-c2ccc(F)cc2)C(=O)N1Cc1ccccc1	15.8µM*	-4.9%[46.1 µM]	-8.1%	20.0%	-20.9%	-2.6
COc1ccc(C(=O)N[C@H](C(=O)OCC(=O)NC(=O)c2cccn2C)C(C)C)cc1	8.9%	10.5%	-1.4%	0.8%	3.4%	0.0
CC(=O)C1=C(O)C(=O)N(Cc2ccco2)C1c1ccccc1 (stereo not given)	0.1%	-10.2%[46.1 µM]	56.2µM*	-7.4%	-10.1%	-7.0
Cc1nn(-c2ccccc2)nc1C(=O)Oc1cc(C(F)(F)F)nn1-c1ccccc1	?	-3.2%	9.8%	6.9%	?	2.7
CCCCCc1cc(=O)oc2c(C(CCN3CCCCC3)c3ccc4c(c3)OCO4)c(OC)cc(OC)c12 (stereo not given)	.	?	56.2µM*	10.4%	-9.0%	2.1
CC(C)(C)NC(=O)C(c1ccncc1)N(C(=O)Cn1nnc(-c2ccc(F)cc2)n1)c1ccc(F)cc1 (stereo not given)	0.2%	-48.3%	-2.1%	10.2%	3.3%	-1.1
CC(=O)Nc1ccc(/C(C)=N\NC(=O)c2ccc(-c3ccccc3)cc2)cc1	22.4µM*	8.9%	-22.2%	29.8%	0.1%	1.8
COc1cccc(OC)c1C(=O)NC(=S)Nc1ccc2c(c1)C(=O)N(C)C2=O	-15.5%	1.6%	-7.0%	2.1%	-3.1%	2.2
O=c1[nH]c2ccc(S(=O)(=O)Nc3ccc(Cl)cc3)cc2[nH]1	.	.	1.7%	.	.	0.4
CCOc1cnn(-c2ccccc2)c(=O)c1Cl	.	.	6.2%	.	.	0.2
Oc1ccccc1C(=S)N1CCN(C(=S)c2ccccc2O)CC1	.	.	28.2µM*	.	.	7.0
CC1(C)C(=O)Nc2ccccc2N1C(=O)Cn1ncc(Cl)c(Cl)c1=O	1.12µM*	?	13.4%	32.6%	7.9%	5.1
COc1cccc(Cn2c(=O)c(-c3cccs3)nc3cnc(N4CCOCC4)nc32)c1	?	.	-0.5%	11.3%	.	-1.3
CN(C)c1ccc(N=Cc2nc(-c3ccccc3)oc2OC(=O)c2cccc(Cl)c2)cc1	12.6µM*	-40.9%	?	31.4%	3.0%	1.0
c1ccc(Cn2c(SCc3nc4ccccc4s3)nnc2-c2ccco2)cc1	?	-13.3%[46.1 µM]	20µM*	20.8%	-10.3%	-0.6
O=C(CNC(=S)N(Cc1ccccc1)Cc1cccnc1)NC1CCCCC1	12.6µM*	11.6%	9.9%	-11.3%	5.3%	3.2
Cc1cc(N)ccc1-n1c(C)ccc1C	10µM*	-8.5%[46.1 µM]	-8.8%	-61.1%	?	-14.8
CN(C)CCNC(=O)c1sc2cccc(F)c2c1Cl	14.1µM*	11.5%	10.7%	-3.2%	-0.9%	0.4
